Experimental data as given in PubChem BioAssay (Tox21).
Where “and” joins values, the source holds several entries; their conditions need not be identical. Equal entries are not always repeated. Results filed as inconclusive are left out. The source holds several records for some structures; these can differ, active in one and inactive in another. Calls of active or inactive are those of the source. Unless noted, the call rests on the fitted dose curve; in most records, active means well fitted curve in the direction sought with a large enough effect in the repeat runs; inconclusive means weak or mixed curves; inactive means no such curve, though single readings can be large; an effect the other way counts as inactive or inconclusive.

Columns and labels:
[1] = molecular target: Thyrotropin receptor (Homo sapiens) (UniProt P16473); assay: qHTS assay to identify small molecule antagonists of the thyroid stimulating hormone receptor (TSHR) signaling pathway (AID 1259385; calls by dose curve; further: nearly all actives have a fitted effect of over 20% in size)
Thyrotropin receptor (Homo sapiens), sequence (P16473 whole entry, looked up): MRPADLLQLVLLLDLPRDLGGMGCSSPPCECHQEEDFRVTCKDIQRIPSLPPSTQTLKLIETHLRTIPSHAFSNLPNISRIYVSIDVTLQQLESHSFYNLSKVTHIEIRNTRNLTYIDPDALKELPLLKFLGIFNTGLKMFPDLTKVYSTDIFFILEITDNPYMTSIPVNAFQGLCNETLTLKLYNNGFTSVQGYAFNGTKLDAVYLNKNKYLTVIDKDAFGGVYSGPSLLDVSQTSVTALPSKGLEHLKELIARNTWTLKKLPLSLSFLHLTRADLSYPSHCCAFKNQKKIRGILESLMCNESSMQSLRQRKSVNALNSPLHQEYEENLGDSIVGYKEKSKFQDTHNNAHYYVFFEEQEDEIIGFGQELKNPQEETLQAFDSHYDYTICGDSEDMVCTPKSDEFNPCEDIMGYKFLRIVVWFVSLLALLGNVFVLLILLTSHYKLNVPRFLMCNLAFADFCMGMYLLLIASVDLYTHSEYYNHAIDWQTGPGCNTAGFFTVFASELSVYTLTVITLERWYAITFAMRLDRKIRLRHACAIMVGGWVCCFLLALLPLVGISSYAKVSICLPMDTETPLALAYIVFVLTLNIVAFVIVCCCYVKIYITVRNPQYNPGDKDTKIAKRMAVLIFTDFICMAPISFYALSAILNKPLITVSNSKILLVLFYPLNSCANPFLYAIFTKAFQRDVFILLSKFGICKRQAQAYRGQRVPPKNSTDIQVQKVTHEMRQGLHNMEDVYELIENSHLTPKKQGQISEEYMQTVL
Method in brief: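 TSHR-HEK293 cells were plated and held 18 h at 37C/5% CO2, then given compound plus Ro20-1724 and stimulated with TSH at 1.5 ng/mL final. After 30 min at room temperature, cAMP was detected with cAMP-d2/anti-cAMP-cryptate (1 h) by fluorescence.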

[2] = qHTS assay to identify small molecule agonists of the estrogen receptor alpha (ER-alpha) signaling pathway in the presence of an antagonist - cell viability counter screen (AID 1259386);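 further: cells exposed to compounds for 22 h at 37 °C before the viability read; nearly all actives have a fitted effect of over 30% in size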; further: potency means the concentration at half of the fitted maximal effect
Method in brief: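 ICI-182,780 at 10.0nM final accompanies the compound titration (15 concentrations, 22hr, 37C) on VM7Luc4E2 cells. The CellTiter-Fluor fluorescence readout runs in the same wells as the luciferase assay.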

[3] = molecular target: Progesterone receptor (Homo sapiens) (UniProt P06401); assay: qHTS assay to identify small molecule agonists of the progesterone receptor (PR) signaling pathway (AID 1346784; calls by dose curve; further: nearly all actives have a fitted effect of over 30% in size)
Progesterone receptor (Homo sapiens), sequence (P06401 whole entry, looked up): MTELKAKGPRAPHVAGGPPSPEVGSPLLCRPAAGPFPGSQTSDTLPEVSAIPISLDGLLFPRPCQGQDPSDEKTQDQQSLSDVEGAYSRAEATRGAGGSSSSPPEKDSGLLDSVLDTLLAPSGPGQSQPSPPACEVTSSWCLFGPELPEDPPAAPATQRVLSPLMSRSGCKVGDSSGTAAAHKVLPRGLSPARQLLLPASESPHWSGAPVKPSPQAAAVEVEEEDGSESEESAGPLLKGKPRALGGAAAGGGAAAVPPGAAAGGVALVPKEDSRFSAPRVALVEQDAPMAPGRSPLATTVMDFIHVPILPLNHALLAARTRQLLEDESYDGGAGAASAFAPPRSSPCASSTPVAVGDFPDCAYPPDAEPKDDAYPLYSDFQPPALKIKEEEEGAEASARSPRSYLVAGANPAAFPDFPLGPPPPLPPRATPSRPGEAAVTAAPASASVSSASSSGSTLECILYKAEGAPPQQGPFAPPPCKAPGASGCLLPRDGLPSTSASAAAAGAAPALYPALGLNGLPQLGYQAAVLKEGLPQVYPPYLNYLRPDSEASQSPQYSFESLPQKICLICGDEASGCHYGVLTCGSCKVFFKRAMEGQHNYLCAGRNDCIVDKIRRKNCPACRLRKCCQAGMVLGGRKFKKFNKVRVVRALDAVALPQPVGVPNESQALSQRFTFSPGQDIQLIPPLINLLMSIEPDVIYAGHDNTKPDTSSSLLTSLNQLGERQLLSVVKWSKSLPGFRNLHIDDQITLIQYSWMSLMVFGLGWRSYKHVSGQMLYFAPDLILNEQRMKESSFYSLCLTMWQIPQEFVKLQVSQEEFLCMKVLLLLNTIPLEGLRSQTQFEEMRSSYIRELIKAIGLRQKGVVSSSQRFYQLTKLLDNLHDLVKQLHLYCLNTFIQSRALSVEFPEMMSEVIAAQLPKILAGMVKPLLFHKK
Method in brief: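 Cells (PR-UAS-bla HEK 293T, GripTite) were plated in assay medium containing 2% charcoal-stripped FBS and incubated 6 hr. Test compounds in DMSO were added for 16 hr at 37C. FRET substrate was then loaded for 2 hr at room temperature before fluorescence reading.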

[4] = molecular target: Progesterone receptor (Homo sapiens) (UniProt P06401); assay: qHTS assay to identify small molecule antagonists of the progesterone receptor (PR) signaling pathway (AID 1346795; active means well fitted inhibition curve with a large enough effect in the signal ratio in the repeat runs, not every such curve was filed as active; the % refers to the signal ratio; further: potency means the concentration at half of the fitted maximal effect)
Method in brief: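 Antagonist mode: compounds tested against 1 nM (final) promegestone stimulation in HEK293T cells expressing PR-UAS-bla reporter, 16 hr at 37C, 5% CO2; beta-lactamase activity detected via B/G FRET substrate after 2 hr at room temperature.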

[5] = qHTS assay to identify small molecule antagonists of the progesterone receptor (PR) signaling pathway - cell viability counter screen (AID 1346798); further: series mostly up to about 92 µM; nearly all actives have a fitted effect of over 50% in size
Method in brief: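 Counter screen for cytotoxicity: viability of PR-UAS-bla HEK293T cells was measured with CellTiter-Glo luminescence following 16 hr compound exposure in the presence of R5020.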

[6] = qHTS assay to identify small molecule agonists of the progesterone receptor (PR) signaling pathway - cell viability counter screen (AID 1346799; calls by dose curve; further: nearly all actives have a fitted effect of over 45% in size)
Method in brief: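 Cells (PR-UAS-bla HEK293T) are plated at 3,000/well in 2% charcoal-stripped FBS medium, rested 6 hr, dosed and incubated 16 hr at 37C. CellTiter-Glo is then added and luminescence measured after 30 min at room temperature.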

[7] = qHTS assay to identify small molecule antagonists of the TGF-beta/Smad signaling pathway - cell viability counter screen (AID 1346824); further: nearly all actives have a fitted effect of over 50% in size
Method in brief: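 SBE-bla HEK 293T cells were plated overnight at 37 C, then given compounds in DMSO plus TGF-beta1 (added as 0.25 ng/mL solution) for 5 hr. After the bla read, CellTiter-Glo was added to the same wells and luminescence read after 30 min at room temperature.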

[8] = qHTS assay to identify small molecule agonists of the TGF-beta/Smad signaling pathway - cell viability counter screen (AID 1346829); further: top concentration of the series differs between compounds; nearly all actives have a fitted effect of over 45% in size
Method in brief: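 SBE-bla HEK 293T cells plated overnight, compound exposure 5 hr at 37 C. Viability read in the same wells by CellTiter-Glo luminescence after 30 min at room temperature, following the beta-lactamase read.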

[9] = molecular target: Thyrotropin-releasing hormone receptor (Homo sapiens) (UniProt P34981); assay: qHTS assay to identify small molecule antagonists of the thyrotropin-releasing hormone receptor (TRHR) signaling pathway (AID 1346877; active means well fitted inhibition curve with a large enough effect in the repeat runs, not every such curve was filed as active; further: series mostly up to about 51 µM)
Thyrotropin-releasing hormone receptor (Homo sapiens), sequence (P34981 whole entry, looked up): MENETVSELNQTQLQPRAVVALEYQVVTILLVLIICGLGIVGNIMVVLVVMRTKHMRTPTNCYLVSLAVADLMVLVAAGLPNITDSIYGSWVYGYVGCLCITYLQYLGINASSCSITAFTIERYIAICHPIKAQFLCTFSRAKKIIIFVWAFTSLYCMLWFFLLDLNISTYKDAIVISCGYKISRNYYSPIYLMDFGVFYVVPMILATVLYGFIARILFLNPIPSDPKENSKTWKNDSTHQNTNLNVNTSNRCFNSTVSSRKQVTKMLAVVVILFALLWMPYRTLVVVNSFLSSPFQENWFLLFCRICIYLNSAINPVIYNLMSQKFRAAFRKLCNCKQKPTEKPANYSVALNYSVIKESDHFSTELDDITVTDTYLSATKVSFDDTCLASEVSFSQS
Method in brief: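 Screening used HEK293 cells engineered with TRHR, with a brief 5 min room-temperature compound exposure preceding addition of TRH to 1 nM. The read-out was kinetic calcium-dye fluorescence, concentration-response from 15 doses in triplicate.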

[10] = molecular target: Thyrotropin-releasing hormone receptor (Homo sapiens) (UniProt P34981); assay: qHTS assay to identify small molecule agonists of the thyrotropin-releasing hormone receptor (TRHR) signaling pathway (AID 1346891; calls by dose curve;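 further: HEK293 cells expressing TRHR with calcium dye readout; series mostly up to about 58 µM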)
Method in brief: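 Cells: TRHR-Hek293, seeded and incubated 18 h. Dye loading: 2 h at 37 °C. Compound added from DMSO stock by pin tool. Read-out: kinetic calcium fluorescence over 3 min.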

[11] = Caspase-3/7 induction in HepG2 cells by small molecules, qHTS assay (AID 1346978); further: nearly all actives have a fitted effect of over 15% in size
Method in brief: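 Wild-type HepG2 cells (2,000/well) were settled 5 h at 37 C, 5% CO2, then exposed to compounds in DMSO for 17 h. Caspase-3/7 activity was read by luminescence 30 min after adding Caspase-Glo 3/7 reagent at room temperature.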

[12] = Caspase-3/7 induction in CHO-K1 cells by small molecules, qHTS cell viability counter screen (AID 1346979); further: nearly all actives have a fitted effect of over 35% in size; further: potency means the concentration at half of the fitted maximal effect
Method in brief: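 Cytotoxicity counter screen run in parallel with the caspase-3/7 assay: CHO-K1 cells, 16hr compound treatment at 37C, then CellTiter-Fluor for 1hr before fluorescence reading.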

[13] = Caspase-3/7 induction in CHO-K1 cells by small molecules, qHTS assay (AID 1346980); further: nearly all actives have a fitted effect of over 15% in size
Method in brief: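 Wild-type cells were seeded at 1,500 per well and settled 5 hr at 37 C, 5% CO2, then exposed to DMSO-dissolved compounds for 17 hr. Caspase-Glo 3/7 reagent was added, and luminescence was read after 30min at room temperature.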

[14] = Caspase-3/7 induction in HepG2 cells by small molecules, qHTS cell viability counter screen (AID 1346981); further: nearly all actives have a fitted effect of over 30% in size; further: potency means the concentration at half of the fitted maximal effect
Method in brief: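 Multiplexed with the caspase-3/7 assay: HepG2 cells, 16 hr compound treatment, CellTiter-Fluor viability detection by fluorescence.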

[15] = Human pregnane X receptor (PXR) small molecule agonists, qHTS cell viability counter screen (AID 1346977); further: nearly all actives have a fitted effect of over 50% in size; further: potency means the concentration at half of the fitted maximal effect
Method in brief: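 Cytotoxicity counter screen run in the same wells as the PXR luciferase assay, using PXR-Luc HepG2 cells in charcoal-stripped serum medium. Viability: CellTiter-Fluor fluorescence after 24hr compound treatment.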

[16] = molecular target: Nuclear receptor subfamily 1 group I member 2 (Homo sapiens) (UniProt O75469); assay: Human pregnane X receptor (PXR) small molecule agonists, qHTS assay (AID 1346982); further: nearly all actives have a fitted effect of over 35% in size; further: potency means the concentration at half of the fitted maximal effect
Nuclear receptor subfamily 1 group I member 2 (Homo sapiens), sequence (O75469 whole entry, looked up): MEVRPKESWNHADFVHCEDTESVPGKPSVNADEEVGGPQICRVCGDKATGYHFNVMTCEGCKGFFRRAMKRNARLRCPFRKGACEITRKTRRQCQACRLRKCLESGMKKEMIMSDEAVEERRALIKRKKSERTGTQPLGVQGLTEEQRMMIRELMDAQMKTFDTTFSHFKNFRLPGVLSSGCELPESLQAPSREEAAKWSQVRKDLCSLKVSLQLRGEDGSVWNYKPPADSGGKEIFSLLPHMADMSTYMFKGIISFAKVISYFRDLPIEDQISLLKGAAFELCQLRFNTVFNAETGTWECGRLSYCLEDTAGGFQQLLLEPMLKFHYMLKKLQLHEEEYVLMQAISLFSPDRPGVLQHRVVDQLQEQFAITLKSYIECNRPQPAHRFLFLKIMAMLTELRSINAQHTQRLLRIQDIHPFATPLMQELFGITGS
Method in brief: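 We seeded PXR-Luc HepG2 cells in assay medium containing 5% charcoal-stripped FBS, added compounds 5 hr later, incubated 24 hr, and read luminescence with ONE-Glo reagent.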

[17] = qHTS assay to identify small molecule agonists of the TGF-beta/Smad signaling pathway (AID 1346859; active means well fitted activation curve with a large enough effect in the signal ratio in the repeat runs, not every such curve was filed as active; the % refers to the signal ratio; further: series mostly up to about 77 µM)
Method in brief: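 Reporter line: HEK 293T with stably integrated SBE-controlled beta-lactamase. Compound exposure lasts 5 hr at 37 C and 5% CO2; substrate loading follows for 2 hr at room temperature, with emission read at 460 and 530 nm.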

[18] = molecular target: Nuclear receptor subfamily 1 group I member 2 (Rattus norvegicus) (UniProt Q9R1A7); assay: Rat pregnane X receptor (rPXR) activation by small molecules, qHTS assay (AID 1346983); conditions: rPXR luciferase reporter cells, One-Glo luminescence, 24 h; max activation: stronger effect = higher value; further: nearly all actives have a fitted effect of over 20% in size
Nuclear receptor subfamily 1 group I member 2 (Rattus norvegicus), sequence (Q9R1A7 whole entry, looked up): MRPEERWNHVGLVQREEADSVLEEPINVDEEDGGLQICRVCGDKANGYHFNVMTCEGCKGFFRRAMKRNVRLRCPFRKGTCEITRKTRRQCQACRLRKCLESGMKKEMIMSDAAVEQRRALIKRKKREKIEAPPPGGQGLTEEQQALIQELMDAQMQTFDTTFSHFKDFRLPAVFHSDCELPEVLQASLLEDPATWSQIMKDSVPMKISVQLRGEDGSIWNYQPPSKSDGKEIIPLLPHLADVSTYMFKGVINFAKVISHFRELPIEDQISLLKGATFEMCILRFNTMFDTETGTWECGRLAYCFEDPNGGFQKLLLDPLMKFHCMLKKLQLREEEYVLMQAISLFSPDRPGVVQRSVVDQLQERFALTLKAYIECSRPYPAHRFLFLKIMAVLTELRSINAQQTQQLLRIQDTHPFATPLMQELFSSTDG
Method in brief: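 Cell-based rPXR luciferase reporter assay, 2,000 cells per well, rested 5hr at 37 C before compound addition in DMSO, then 24 hr at 37 C. One-Glo reagent was added and luminescence read after 30 min at room temperature.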

[19] = molecular target: Nuclear receptor subfamily 1 group I member 2 (Homo sapiens) (UniProt O75469); assay: Human pregnane X receptor (PXR) activation by small molecules, qHTS assay (AID 1346985); further: nearly all actives have a fitted effect of over 40% in size
Method in brief: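 DPX-2 cells (HepG2 co-transfected with a PXR response element and a CYP3A4-promoter luciferase construct) were seeded at 2,000 per well, rested 5 hr at 37C, then exposed to DMSO-dissolved compounds for 24 hr. Activation was read as luciferase luminescence.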

[20] = molecular target: Nuclear receptor subfamily 1 group I member 2 (Homo sapiens) (UniProt O75469); assay: CYP3A4 induction through human pregnane X receptor (PXR) by small molecules, qHTS assay (AID 1346984); further: nearly all actives have a fitted effect of over 40% in size
Method in brief: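 qHTS, concentration-response format: HepG2 DPX-2 line, PXR/CYP3A4-luc. Exposure 24 h, 37C. Substrate Luciferin-IPA 3uM final, 3 h. Detection One-Glo, 30 min RT.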
On the % scale 0 is the no-effect control and ±100 the full control effect.

C=C(C)C(=O)OCCCCCC
inactive: outcome [1] | Potency [2] | Potency [3] | Potency [4] | Potency [5] | Potency [6] | Potency [7] | Potency [8] | outcome [9] | Potency [10] | Potency [11] | Potency [12] | Potency [13] | Potency [14]

Cc1cc(O)c2c(c1)C(=O)c1cc(O)cc(O)c1C2=O
inactive: outcome [1] | Potency [3] | Potency [5] | Potency [6] | Potency [7] | Potency [8] | Potency [10] | Potency [11] | Potency [13]
active: Potency [2] 15.4 µM | Potency [4] 29.9 µM and 27.3 µM | Potency [15] 29.9 µM | Potency [12] 48.6 µM | Potency [14] 26.7 µM and 21.7 µM | Potency [16] 29.9 µM and 21.7 µM

CCCCC(CC)COC(=O)/C=C\C(=O)OCC(CC)CCCC (stereo unspecified)
48.5 µM (active) and inactive: Potency [16]
inactive: outcome [1] | Potency [2] | Potency [3] | Potency [4] | Potency [5] | Potency [6] | Potency [7] | Potency [8] | Potency [10] | Potency [11] | Potency [12] | Potency [13] | Potency [14]

CCCCOCCO
inactive: outcome [1] | Potency [2] | Potency [3] | Potency [4] | Potency [5] | Potency [6] | Potency [7] | Potency [8] | outcome [9] | Potency [10] | Potency [15] | Potency [11] | Potency [12] | Potency [13] | Potency [14] | Potency [16]

OCC#CCO
inactive: outcome [1] | Potency [2] | Potency [3] | Potency [4] | Potency [5] | Potency [6] | Potency [7] | Potency [8] | outcome [17] | Potency [10] | Potency [11] | Potency [13] | Potency [14]
55.3 µM (active) and inactive: Potency [16]

CCCCC/C=C\C/C=C\CCCCCCCC(=O)OC
active: Potency [16] 67.8 µM and 61.1 µM
inactive and 61.1 µM (active): Potency [12]
inactive: outcome [1] | Potency [2] | Potency [3] | Potency [4] | Potency [5] | Potency [6] | Potency [7] | Potency [8] | outcome [17] | Potency [15] | Potency [11] | Potency [13] | Potency [14]

CN(CCOc1ccc(CC2SC(=O)NC2=O)cc1)c1ccccn1 (stereo unspecified)
54.2 µM (active) and inactive: Potency [16]
48.3 µM (active) and inactive: Potency [4]
inactive: outcome [1] | Potency [2] | Potency [3] | Potency [5] | Potency [6] | Potency [7] | Potency [8] | Potency [11] | Potency [12] | Potency [13] | Potency [14] | max activation [18] -1.4% | outcome [19]

NCc1cccc(CN)c1
inactive: outcome [1] | Potency [2] | Potency [3] | Potency [4] | Potency [5] | Potency [6] | Potency [7] | Potency [8] | Potency [10] | Potency [15] | Potency [11] | Potency [12] | Potency [13] | Potency [14]

CCCCOCCOCCOC(=O)CCCCC(=O)OCCOCCOCCCC
inactive: outcome [1] | Potency [2] | Potency [3] | Potency [4] | Potency [5] | Potency [6] | Potency [7] | Potency [8] | outcome [9] | Potency [10] | Potency [15] | Potency [11] | Potency [12] | Potency [13] | Potency [14] | Potency [16]

CC(=O)Nc1ccc(C(=O)O)cc1
inactive: outcome [1] | Potency [2] | Potency [3] | Potency [4] | Potency [5] | Potency [6] | Potency [7] | Potency [8] | Potency [10] | Potency [11] | Potency [12] | Potency [13] | Potency [14] | Potency [16] | max activation [18] -3.56% | outcome [20] | outcome [19]

Nc1nc2ncc(CNc3ccc(C(=O)N[C@@H](CCC(=O)O)C(=O)O)cc3)nc2c(=O)[nH]1
inactive: outcome [1] | Potency [2] | Potency [3] | Potency [4] | Potency [5] | Potency [6] | Potency [7] | Potency [8] | outcome [17] | Potency [15] | Potency [11] | Potency [12] | Potency [13] | Potency [14] | max activation [18] -0.844% | outcome [20] | outcome [19]

Cc1cc(O)cc(C)c1Cl
inactive: outcome [1] | Potency [2] | Potency [3] | Potency [4] | Potency [5] | Potency [6] | Potency [7] | Potency [8] | outcome [9] | Potency [10] | Potency [15] | Potency [11] | Potency [12] | Potency [13] | Potency [14] | max activation [18] -1.35% | outcome [20] | outcome [19]

COCC(=O)O
inactive: outcome [1] | Potency [2] | Potency [3] | Potency [4] | Potency [5] | Potency [6] | Potency [7] | Potency [8] | outcome [17] | Potency [15] | Potency [11] | Potency [12] | Potency [13] | Potency [14] | Potency [16]

C=C1C2CCC(C2)C1(C)C (stereo unspecified)
inactive: outcome [1] | Potency [2] | Potency [3] | Potency [4] | Potency [5] | Potency [6] | Potency [7] | Potency [8] | Potency [10] | Potency [11] | Potency [12] | Potency [13] | Potency [14]

O=c1c(-c2ccc(O)cc2)coc2cc(O)ccc12
inactive: outcome [1] | Potency [2] | Potency [3] | Potency [4] | Potency [5] | Potency [6] | Potency [7] | Potency [8] | Potency [15] | Potency [11] | Potency [12] | Potency [13] | Potency [14]
